Reference: PubChem BioAssay (NCATS)
Results filed as inconclusive are left out. Calls of active or inactive are those of the source. Unless noted, the call rests on the fitted dose curve; in most records, active means well fitted curve in the direction sought with a large enough effect; inconclusive means small, poorly fitted or top-dose-only effect, or another doubt; inactive means no such curve, though single readings can be large; an effect the other way counts as inactive or inconclusive.

Legend:
[1] = Validation of Assay for Modulators of Lamin A Splicing (AID 1459; active means well fitted curve in the direction sought with a large enough effect in the signal ratio; the % refers to the signal ratio;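 further: cells exposed to compound for two days before reading; 0% is about no effect; ratio rise marks activators and ratio drop marks inhibitors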)
Procedure, shortened: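 HeLa S3 lamin A-EGFP/DsRed2 stable clone, 600 cells/well, Opti-MEM 2% FBS; compounds by pin tool; 48 hrs, 37 °C/5% CO2; Acumen 488 nm scan, objects 10-100 um; GFP/RFP intensity ratio.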

[2] = target: DNA repair nuclease/redox regulator APEX1 (Homo sapiens) (UniProt P27695); test: qHTS Validation Assay for Inhibitors of the Human Apurinic/apyrimidinic Endonuclease 1 (APE1) (AID 1705;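 further: TAMRA fluorescence gain over two minutes as APE1 cuts a quenched THF abasic duplex; series mostly up to about 57 µM; on the % scale 0 is the no-effect control and ±100 the full control effect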)
Procedure, shortened: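 qHTS, 1536-well. APE1 + cpd 15 min RT → 50 nM TAMRA/BHQ-2 THF-abasic dsDNA substrate → kinetic fluorescence, 3 reads/60 s; delta(read3−read1) = reaction progress. No-enzyme buffer = negative control.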

[3] = Counterscreen for APE1 Inhibitors: Fluorescent Dye Displacement Validation Assay (AID 1707);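 further: plate controls were ThO with dsDNA and no compound for no effect and ThO without dsDNA for full effect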
Procedure, shortened: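 Counterscreen flags promiscuous DNA binders: compounds displacing ThO from duplex DNA (abasic THF site, 50 nM) reduce 540 nm emission (480 nm excitation). ThO 250 nM final; Tris-HCl pH 7.5 with NaCl, MgCl2 and Tween-20.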

[4] = target: Endonuclease 4 (Escherichia coli (strain K12)) (UniProt P0A6C1); test: Counterscreen for APE1 Inhibitors: qHTS Validation Assay for Inhibitors of Endonuclease IV (AID 1708); further: on the % scale 0 is the no-effect control and ±100 the full control effect
Procedure, shortened: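 Incision of a double-stranded 50 nM TAMRA/BHQ-2 abasic substrate was followed kinetically (525/598 nm, reads every 60 s) after 15 min enzyme–compound preincubation with 2 nM EndoIV in pH 7.5 Tris buffer with MgCl2, DTT and Tween-20; concentration-response format.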

[5] = qHTS for differential inhibitors of proliferation of Plasmodium falciparum line GB4 (AID 1816); details: Potency: Plasmodium falciparum GB4 proliferation inhibition;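 further: parasite growth measured after 72 h incubation; 0% = vehicle DMSO and -100% = reference inhibitor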
[6] = qHTS for differential inhibitors of proliferation of Plasmodium falciparum line 3D7 (AID 1876);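 further: parasite growth measured after three days of culture; 0% = vehicle wells and -100% = reference inhibitor wells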
[7] = qHTS for differential inhibitors of proliferation of Plasmodium falciparum line D10 (AID 1877);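 further: parasites grown with compound for 72 h before DNA staining; plate controls were vehicle wells for no effect and reference inhibitor wells for full effect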
[8] = qHTS for differential inhibitors of proliferation of Plasmodium falciparum line Dd2 (AID 1882); details: Potency: Plasmodium falciparum Dd2 proliferation inhibition;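 further: series mostly up to about 29 µM; plate controls were DMSO vehicle for no effect and 0.29 µM artemisinin for full effect; nearly all actives have a fitted effect of over 65% in size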
Procedure, shortened: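 SYBR Green DNA fluorescence (ex 485, em 535 nm) after overnight lysis quantifies parasite growth; compound exposure lasted 72 h at 37 C on infected red cells at 2.5% hematocrit, 0.3% parasitemia (final). Artemisinin 0.29 uM and vehicle wells define normalization.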

[9] = qHTS for differential inhibitors of proliferation of Plasmodium falciparum line HB3 (AID 1886); details: Potency: Plasmodium falciparum HB3 proliferation inhibition;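 further: parasites grown with compound for 72 h before SYBR Green readout; plate controls were vehicle for no effect and reference inhibitor for full effect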
[10] = target: Ferritin light chain (Equus caballus) (UniProt P02791); test: qHTS Validation Assay for Identification of Novel General Anesthetics (AID 2323); further: series mostly up to about 77 µM; on the % scale 0 is the no-effect control and ±100 the full control effect
Procedure, shortened: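 Fluorescence at 535 nm (excitation 380 nm) reported loss of 1-AMA binding to horse-spleen apoferritin (10 uM) in PBS with 50% saturated 1-aminoanthracene, after 10 min room-temperature incubation with compound; values from Hill fits of normalized response.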

[11] = target: ATP-dependent DNA helicase Q1 (Homo sapiens) (UniProt P46063); test: qHTS Validation Assay for Inhibitors of RecQ-Like Dna Helicase 1 (RECQ1) (AID 2353);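 further: plate controls were DMSO vehicle for no effect and enzyme-free control for full effect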
Procedure, shortened: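 RECQ1T1 50 nM; forked duplex (20 bp + 30-nt ss tails) 200 nM, ATP 2 mM final; pH 8.0, 2 mM MgCl2, 2.5 ug/ml poly(dI-dC); 15 min compound preincubation; discontinuous kinetic read over 2 h at RT.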

[12] = Validation screen for small molecules that induce DNA re-replication in MCF 10A normal breast cells (AID 463097); further: 0% is about no effect; nearly all actives have a fitted effect of over 60% in size
Procedure, shortened: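 Image-based qHTS: normal breast cells are incubated with compound for 48 hr, stained with Hoechst, and scanned for total nuclear fluorescence. Compounds raising the fraction of nuclei with elevated DNA content count as re-replication inducers.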

[13] = Quantitative high throughput screen for delayed death inhibitors of the malarial parasite plastid, 96 hour incubation (AID 488745);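 further: luciferase-expressing P. falciparum in erythrocytes at 2% hematocrit and 0.1% parasitemia; series mostly up to about 29 µM; on the % scale 0 is the no-effect control and ±100 the full control effect; nearly all actives have a fitted effect of over 70% in size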
Procedure, shortened: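 Readout is firefly luciferase luminescence from an integrated reporter in P. falciparum; lower signal marks inhibited growth. Cultures at 2% hematocrit and 0.1% parasitemia were treated with compound across two generations (96 h, 37 C, 5% CO2).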

[14] = Quantitative high throughput screen for delayed death inhibitors of the malarial parasite plastid, 48 hour incubation (AID 488752); further: on the % scale 0 is the no-effect control and ±100 the full control effect; nearly all actives have a fitted effect of over 65% in size
Procedure, shortened: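 First, compound was pinned into RPMI 1640 medium containing 0.5% Albumax. Next, reporter-parasite-infected erythrocytes were added to 2% hematocrit and 0.1% parasitemia. After 48 h at 37 C under 5% CO2, luciferase detection reagent was added and luminescence read.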

[15] = target: M-phase phosphoprotein 8 (Homo sapiens) (UniProt Q99549); test: qHTS Validation Assay for Inhibitors for MPP8 Chromodomain Interactions with Methylated Histone Tails (AID 488949);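 further: 50 nM MPP8 with 50 nM peptide preformed then compounds added for 30 min; AlphaScreen signal from MPP8 chromodomain bound to biotinylated H3K9me3 peptide; top concentration of the series differs between compounds; on the % scale 0 is the no-effect control and ±100 the full control effect; nearly all actives have a fitted effect of over 55% in size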
Procedure, shortened: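 50 nM MPP8 + 50 nM b-H3K9me3 peptide, PBS pH 7.4/0.01% Tween-20, 30 min RT; + cpd 30 min RT; + AlphaScreen donor/Ni-chelate acceptor beads 10 ug/mL final, 30 min dark; luminescence read.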

[16] = target: Thyrotropin receptor (Homo sapiens) (UniProt P16473); test: qHTS Assay for Antagonists of the Thyroid Stimulating Hormone Receptor (AID 488980); further: series mostly up to about 58 µM; 0% is about no effect
Procedure, shortened: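 Readout is cAMP by HTRF competition between cellular cAMP and cAMP-d2 for a cryptate-labelled antibody. Antagonism was assessed in TSHR-transfected HEK293 cells stimulated with 4 nM TSH (EC80, final) in the presence of RO 20-1724.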

[17] = target: Thyrotropin-releasing hormone receptor (Homo sapiens) (UniProt P34981); test: qHTS for Small Molecule Agonists and Allosteric Enhancers of Human TRH Receptor: Validation Screen for Agonists (AID 493127;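 active means calcium activation more than 3 SD above the typical response in the agonist read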;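 further: intracellular calcium rise by fluo-8 fluorescence before TRH EC20 addition; 0% is about no effect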); details: TRH receptor agonist cell assay; at 2 µM; hits give high values
Procedure, shortened: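 Compounds are added by online pintool to dye-loaded TRHR cells while fluorescence is recorded every second. A rise in calcium signal during the agonist read marks activation; a later 10 nM TRH addition (EC20) serves the separate enhancer mode.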

[18] = target: Galactokinase (Homo sapiens) (UniProt P51570); test: qHTS Validation Assay for Inhibitors of Human Galactokinase (GALK) (AID 493189); further: 0% is about no effect
Procedure, shortened: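 5 nM GALK / 100 uM galactose / 35 uM ATP, 20 mM HEPES pH8.0, 5 mM MgCl2, 60 mM NaCl, 1 mM DTT, 0.01% BSA (final). RT 1 h; Kinase-Glo Plus luminescence.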

[19] = Validation screen for small molecules that induce DNA re-replication in SW480 colon adenocarcinoma cells (AID 504364); further: 0% is about no effect
Procedure, shortened: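 Image-based qHTS: compounds were incubated with SW480 cells for 48 hr, nuclei stained with Hoechst, and per-nucleus fluorescence intensity scanned to flag cells with excess DNA content.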

Chain of Ferritin light chain (Equus caballus) (P02791 2-175 limits assumed): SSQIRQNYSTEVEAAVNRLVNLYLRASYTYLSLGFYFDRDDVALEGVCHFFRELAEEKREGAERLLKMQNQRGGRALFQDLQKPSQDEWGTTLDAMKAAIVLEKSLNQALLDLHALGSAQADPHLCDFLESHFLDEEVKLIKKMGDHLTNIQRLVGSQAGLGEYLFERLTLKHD
Chain of ATP-dependent DNA helicase Q1 (Homo sapiens) (P46063 whole entry, looked up): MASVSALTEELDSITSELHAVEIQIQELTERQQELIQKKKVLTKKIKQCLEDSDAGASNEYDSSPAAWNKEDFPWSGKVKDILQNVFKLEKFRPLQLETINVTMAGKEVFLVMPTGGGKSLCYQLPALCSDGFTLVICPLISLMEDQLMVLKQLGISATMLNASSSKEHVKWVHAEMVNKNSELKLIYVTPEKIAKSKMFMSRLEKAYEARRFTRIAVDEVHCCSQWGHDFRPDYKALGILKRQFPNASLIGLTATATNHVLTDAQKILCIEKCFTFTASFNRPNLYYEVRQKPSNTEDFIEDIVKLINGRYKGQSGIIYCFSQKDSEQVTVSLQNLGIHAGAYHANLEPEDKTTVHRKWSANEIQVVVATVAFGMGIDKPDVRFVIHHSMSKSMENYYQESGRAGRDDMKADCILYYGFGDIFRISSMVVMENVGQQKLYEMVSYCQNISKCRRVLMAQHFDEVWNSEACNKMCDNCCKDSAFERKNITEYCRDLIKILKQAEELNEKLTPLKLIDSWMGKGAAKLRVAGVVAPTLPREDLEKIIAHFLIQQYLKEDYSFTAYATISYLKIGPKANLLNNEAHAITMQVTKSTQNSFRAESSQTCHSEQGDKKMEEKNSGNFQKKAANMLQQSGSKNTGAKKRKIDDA
Chain of Thyrotropin-releasing hormone receptor (Homo sapiens) (P34981 whole entry, looked up): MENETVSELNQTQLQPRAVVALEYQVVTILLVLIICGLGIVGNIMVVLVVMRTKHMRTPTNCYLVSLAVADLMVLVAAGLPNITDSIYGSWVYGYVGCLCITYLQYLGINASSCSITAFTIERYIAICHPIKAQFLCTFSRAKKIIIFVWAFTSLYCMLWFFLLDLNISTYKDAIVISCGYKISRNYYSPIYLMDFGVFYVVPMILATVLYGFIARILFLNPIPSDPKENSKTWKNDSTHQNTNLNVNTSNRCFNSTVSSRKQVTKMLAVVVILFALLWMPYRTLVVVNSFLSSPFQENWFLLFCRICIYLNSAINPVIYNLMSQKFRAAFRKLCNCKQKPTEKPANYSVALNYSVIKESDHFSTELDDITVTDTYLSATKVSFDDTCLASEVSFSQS
Chain of DNA repair nuclease/redox regulator APEX1 (Homo sapiens) (P27695 whole entry, looked up): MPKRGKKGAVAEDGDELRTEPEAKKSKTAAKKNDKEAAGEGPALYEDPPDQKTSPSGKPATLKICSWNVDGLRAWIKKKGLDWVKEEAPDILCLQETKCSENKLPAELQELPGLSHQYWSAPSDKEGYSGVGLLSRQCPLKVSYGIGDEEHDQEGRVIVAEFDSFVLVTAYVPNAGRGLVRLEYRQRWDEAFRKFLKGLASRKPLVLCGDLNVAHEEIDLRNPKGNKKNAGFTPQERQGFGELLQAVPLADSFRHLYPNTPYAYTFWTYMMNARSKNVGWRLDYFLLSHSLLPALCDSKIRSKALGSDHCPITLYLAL
Chain of Galactokinase (Homo sapiens) (P51570 whole entry, looked up): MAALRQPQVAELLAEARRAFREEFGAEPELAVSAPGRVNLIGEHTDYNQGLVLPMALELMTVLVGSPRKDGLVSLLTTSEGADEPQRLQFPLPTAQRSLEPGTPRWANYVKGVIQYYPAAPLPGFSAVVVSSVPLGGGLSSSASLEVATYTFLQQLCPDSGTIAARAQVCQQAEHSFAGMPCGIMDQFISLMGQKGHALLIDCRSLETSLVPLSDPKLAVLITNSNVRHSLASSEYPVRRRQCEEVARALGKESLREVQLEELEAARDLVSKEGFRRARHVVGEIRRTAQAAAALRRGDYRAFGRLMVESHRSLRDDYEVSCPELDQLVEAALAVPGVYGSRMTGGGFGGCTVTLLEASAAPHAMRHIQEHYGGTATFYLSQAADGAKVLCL
Chain of M-phase phosphoprotein 8 (Homo sapiens) (Q99549 whole entry, looked up): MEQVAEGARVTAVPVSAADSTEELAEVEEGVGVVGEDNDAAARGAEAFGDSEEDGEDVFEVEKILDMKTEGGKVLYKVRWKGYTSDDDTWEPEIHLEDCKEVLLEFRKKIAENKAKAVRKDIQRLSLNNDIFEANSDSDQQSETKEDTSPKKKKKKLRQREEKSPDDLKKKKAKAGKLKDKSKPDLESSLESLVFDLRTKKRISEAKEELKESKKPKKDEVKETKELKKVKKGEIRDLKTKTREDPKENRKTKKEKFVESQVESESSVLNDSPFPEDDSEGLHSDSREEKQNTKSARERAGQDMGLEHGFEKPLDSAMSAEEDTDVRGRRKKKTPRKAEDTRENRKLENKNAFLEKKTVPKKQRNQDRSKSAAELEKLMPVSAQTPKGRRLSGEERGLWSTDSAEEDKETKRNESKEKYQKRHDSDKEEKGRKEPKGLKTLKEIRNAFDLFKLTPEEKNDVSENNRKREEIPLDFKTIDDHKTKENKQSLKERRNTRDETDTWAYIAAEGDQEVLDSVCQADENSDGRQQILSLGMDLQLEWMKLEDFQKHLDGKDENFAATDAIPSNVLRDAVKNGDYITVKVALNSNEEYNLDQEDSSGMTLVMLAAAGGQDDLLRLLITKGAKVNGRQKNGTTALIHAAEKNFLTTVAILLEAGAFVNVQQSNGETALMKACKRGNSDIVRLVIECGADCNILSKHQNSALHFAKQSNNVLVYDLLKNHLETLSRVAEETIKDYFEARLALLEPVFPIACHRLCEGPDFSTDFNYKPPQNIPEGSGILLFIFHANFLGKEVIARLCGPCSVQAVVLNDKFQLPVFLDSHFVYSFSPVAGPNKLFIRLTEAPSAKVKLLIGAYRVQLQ
Chain of Thyrotropin receptor (Homo sapiens) (P16473 whole entry, looked up): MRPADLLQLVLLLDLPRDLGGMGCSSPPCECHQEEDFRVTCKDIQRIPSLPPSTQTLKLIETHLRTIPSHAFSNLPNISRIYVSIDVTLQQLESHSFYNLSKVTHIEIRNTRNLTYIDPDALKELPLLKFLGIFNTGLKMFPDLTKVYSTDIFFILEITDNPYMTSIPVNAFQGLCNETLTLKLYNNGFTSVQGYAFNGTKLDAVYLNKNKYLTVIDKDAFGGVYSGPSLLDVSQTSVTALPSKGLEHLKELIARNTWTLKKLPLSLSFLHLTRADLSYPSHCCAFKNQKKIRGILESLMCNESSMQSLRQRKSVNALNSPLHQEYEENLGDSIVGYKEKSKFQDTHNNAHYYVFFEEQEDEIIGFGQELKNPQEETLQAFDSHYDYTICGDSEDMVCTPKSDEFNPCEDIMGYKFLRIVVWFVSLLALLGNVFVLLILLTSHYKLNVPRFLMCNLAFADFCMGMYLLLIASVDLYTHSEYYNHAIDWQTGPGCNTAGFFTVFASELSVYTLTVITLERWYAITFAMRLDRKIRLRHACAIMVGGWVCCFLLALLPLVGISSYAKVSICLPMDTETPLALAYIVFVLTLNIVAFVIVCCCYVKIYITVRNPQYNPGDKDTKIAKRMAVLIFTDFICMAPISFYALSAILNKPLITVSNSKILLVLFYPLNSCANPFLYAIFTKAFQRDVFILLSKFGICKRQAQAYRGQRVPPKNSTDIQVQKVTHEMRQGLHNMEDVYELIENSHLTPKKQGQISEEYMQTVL

OC[C@H]1O[C@@H](n2cnc3c(NC4CCCC4)ncnc32)[C@H](O)[C@H]1O
inactive: outcome [1] | Potency [2] | Potency [3] | outcome [4] | Potency [5] | Potency [6] | Potency [7] | Potency [8] | Potency [9] | outcome [10] | Potency [11] | outcome [12] | Potency [13] | Potency [14] | Potency [15] | outcome [16] | activation [17] -0.438% | outcome [18] | outcome [19]

CNC(=O)[C@H]1O[C@@H](n2cnc3c(NCc4ccc(N)cc4)ncnc32)[C@H](O)[C@H]1O
inactive: outcome [1] | Potency [2] | Potency [3] | Potency [5] | Potency [6] | Potency [7] | Potency [8] | Potency [9] | outcome [10] | Potency [11] | outcome [12] | Potency [13] | Potency [14] | Potency [15] | activation [17] -0.312% | outcome [18] | outcome [19]
